Sampled rows, rich in hits. Any-hit rate of the full collection: about 19%.
MCF10A rereplic: DNA re-replication induction in MCF 10a cells | MCF 10A DNA re-replication, Hoechst nuclear intensity, 48 h | hit rate 2.9% among 350,000 | Potency, µM (top dose mostly 46.1 µM), actives largely listed as activators; note: nearly all actives have a fitted effect of over 50% in size
TDP1 cell noCPT: qHTS for Inhibitors of human tyrosyl-DNA phosphodiesterase 1 (TDP1): qHTS in cells in absence of CPT. DT40 Tdp1-/- hTDP1 cells, no CPT, ATP luminescence, 48 h. Potency, µM (series often up to 46.2 µM), hits mostly inhibitors. hit rate 15% among 420,000; note: nearly all actives have a fitted effect of over 55% in size
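No-CPT arm: Tdp1-/-;hTDP1 DT40 cells (400/well) plus compounds, incubated ≥48 hr at 37 °C. Readout CellTiter-Glo luminescence.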
TDP1 cell CPT: growth inhibition of DT40 Tdp1-/-;hTDP1 cells with camptothecin (screen for TDP1 inhibitors) | chicken DT40 Tdp1-/-;hTDP1 cells + 20 nM CPT, ATP luminescence, 48 h | Potency, µM (titrated, usually from 46.2 µM), hits mostly inhibitors | hit rate 12% among 420,000; note: nearly all actives have a fitted effect of over 55% in size
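Cell growth measured by CellTiter-Glo luminescence after a minimum 48 h, 37 C compound exposure with 20 nM CPT in Tdp1-knockout DT40 cells stably expressing hTDP1, seeded 400/well; qHTS titration format.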
SW480 rerep: inducers of DNA re-replication in SW480 colon cancer cells | AID 624297 | Potency, µM (series often up to 46.1 µM), hits mostly activators | SW480 DNA re-replication, Hoechst DNA content imaging, 48 h | hit rate 1.8% among 340,000; note: nearly all actives have a fitted effect of over 55% in size
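Per well, 250 cells were exposed to pinned compound for 48 hr. Nuclear DNA was visualised with Hoechst (40 min, 37 C) and total object intensity recorded by fluorescence scanning.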
IL-1B inflam inh: inflammasome signaling inhibition, IL-1 beta readout. THP-1 LPS/ATP IL-1B secretion, AlphaLISA, 16 h; stronger effect = lower value. activity change, % at 57.5 µM. hit rate 4.7% among 360,000; in the data active = activity change below about -50%; inconclusive = mostly about -30% to -49%
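THP-1 cells pretreated 1 hr with compounds (up to 57.5 uM final), then stimulated with LPS (250 ng/mL final) plus ATP (1.25 mM final); secreted IL-1B measured by AlphaLISA after 16 hr, decreased signal indicating inhibition.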
BCR signal inh: chronic active BCR signaling inhibition. ABC-DLBCL IkBa-CBG/CBR reporter, luminescence ratio, 4 h. Potency, µM (series often up to 46.1 µM), hits mostly inhibitors. hit rate 0.05% among 340,000. AID 493014; active = well fitted inhibition curve with a large enough effect in the signal ratio, with a control signal flat, not every such curve was filed as active; inconclusive = small, poorly fitted or top-dose-only effect, or effect the other way, or a change in a side signal; the % refers to the signal ratio
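Doxycycline induced both beetle luciferases in TMD8 lymphoma cells; IKK-driven degradation limits the IkappaBalpha-fused green signal, while red luminescence normalises for cell number and nonspecific effects. Compounds tested up to 46 uM, 4 hrs.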
Hits are given with their value; . = inactive; ? = inconclusive; / = not tested or not shown; [ ] = dose if it differs, or a comment. Unless noted, calls come from the whole dose curve; as a rule, active = well fitted curve in the direction sought with a large enough effect; inconclusive = small, poorly fitted or top-dose-only effect, or another doubt; inactive = no such curve, though single readings can be large; an effect the other way counts as inactive or inconclusive.

SMILES	MCF10A rereplic	TDP1 cell noCPT	TDP1 cell CPT	SW480 rerep	IL-1B inflam inh	BCR signal inh
CC(C)C[C@H]1CNC(=S)N1CC1CCCN1C[C@H](CC(C)C)N1C[C@H](CC(C)C)N(CCc2ccccc2)C1=S (some centres not stated)	.	5.8µM	8.2µM	.	.	/
CNC(=O)c1c(NC(=O)c2ccc(S(=O)(=O)N3CCC(C)CC3)cc2)sc2c1CCC2	/	23µM	?	/	/	/
COCCSc1nc2c([nH]c3ccccc32)c(=O)n1-c1ccc(OC)c(OC)c1	/	?	.	/	/	/
C(=Nc1ccc(/C=C/c2ccnc3ccccc23)cc1)c1ccco1	/	13µM	16µM	/	/	/
CCn1c(SCC(=O)N2CCOCC2)nnc1C(C)NC(=O)c1ccccc1 (configuration not stated)	.	.	.	.	.	?
COc1ccccc1CNC(=O)CCC(=O)N1Cc2ccccc2Oc2ncccc21	/	.	?	/	/	.
CCCn1cc(S(=O)(=O)c2ccc(Cl)cc2)c(=O)c2cc(OC)ccc21	?	23µM	16µM	?	.	.
Cc1cc(N(C)C)c(C#N)c(NCc2ccccc2)n1	.	.	.	.	.	?
CCCCC[C@@H]1[C@H]2[C@H]3C(=O)N(c4ccccc4)C(=O)[C@H]3CC(=O)[C@H]2[C@H](c2ccccc2)N1S(=O)(=O)c1ccc(C)cc1	/	.	.	/	.	/
O=C1COc2ccc(-c3csc(=Nc4ccc(OC(F)F)cc4)n3CC3CCCO3)cc2N1 (configuration not stated)	16.4µM	16.4µM	?	?	-65.4	.
CCN1CCc2c(sc(NC(=O)CSc3ccccc3)c2-c2nc3ccccc3s2)C1	/	?	?	/	/	.
NS(=O)(=O)c1ccc(CCNC(=O)c2cc(-c3ccc(Br)cc3)nc3ccccc23)cc1	?	8.2µM	9.2µM	.	.	?
Cc1ccc(/C=N/N2CCN(C3c4ccccc4-c4ccccc43)CC2)o1	.	18.4µM	?	.	.	.
CCC(C)c1ccccc1NC(=O)C(C)OC(=O)CN1C(=O)NC(C)(C)C1=O (configuration not stated)	.	.	.	.	.	.
Cc1cccc(CNC(=O)c2cnn(-c3nccc(-c4cc(C)sc4C)n3)c2C)n1	/	.	.[9.04 µM]	/	/	/
CCc1ccc(N2C(=O)CN(Cc3cccs3)C2=S)cc1	.	.	.	.	.	.
CCc1ccccc1NC(=O)CSc1nc2ccccc2nc1N1CCOCC1	.	?	.	.	.	.
O=C(NCC1(N2CCCCC2)CCCC1)c1cnn(-c2nccc(-c3cccs3)n2)c1C1CC1	/	.	.[9.04 µM]	/	/	/
CCN(CC)CCCNC(=O)c1cnc(SC)nc1-c1ccccc1	/	.	.	/	/	/
Cc1ccn2c(Nc3ccc4c(c3)OCCO4)c(-c3ccc(C)o3)nc2c1	/	?	21µM	/	/	/
Cc1cc2c(cc1S(=O)(=O)Nc1cccc(Cl)c1C)OCCN2C	/	18µM	?	/	/	/
Cc1c(C(C)(C)O)[nH]c2cc(C(F)(F)F)ccc12	.	13µM	?	.	.	?
CCOC(=O)C1CCN(c2cc3c(cc2NC(=O)c2ccccc2Br)n(C)c(=O)n3C)CC1	.	18µM	?	.	.	.
COc1ccc(C(=O)NC(=S)Nc2ccc(Cc3ccncc3)cc2)cc1	?	18µM	?	?	-64	.
COc1ccc(-c2cc(C(=O)Nc3cc(C)on3)c3ccccc3n2)c(OC)c1	.	9.2µM	12µM	.	.	?
SMILES	MCF10A rereplic	TDP1 cell noCPT	TDP1 cell CPT	SW480 rerep	IL-1B inflam inh	BCR signal inh
COc1ccc(N2CCN(C(=O)CN=C3NS(=O)(=O)C(c4ccc(C)cc4)=C3C)CC2)cc1	.	.	.	.	.	.
O=C(CSc1nc(=O)[nH]c2c1CCC2)Nc1cc(C(F)(F)F)ccc1Cl	/	?	?	/	/	.
CS(=O)(=O)c1cc(N2CCOCC2)ccc1CNC[C@H]1O[C@@H](n2cnc3c(=O)[nH]c(N)nc32)[C@H](O)[C@@H]1O	/	.	.	/	.	/
COc1ccc(NC(=S)NCCC(c2ccccc2)c2ccccc2)c(OC)c1	.	16µM	18µM	.[9.22 µM]	.	.
COc1cccc(CN2CCN(CCCc3ccccc3)C(CCO)C2)c1O (configuration not stated)	.	.	.	?	.	.
CC1CCCN(Cc2nc3c(c(=O)n(C)c(=O)n3C)n2Cc2ccc(Cl)cc2)C1 (configuration not stated)	/	.	.	/	/	/
COc1ccccc1OCC(=O)Nc1cc(S(=O)(=O)N2CCOCC2)ccc1N1CCCCC1	.	15µM	18µM	.	-55	.
CN1CCC(N2CCN(C3CN(Cc4cn(Cc5ccc(F)cc5)nn4)S(=O)(=O)C3)CC2)CC1 (configuration not stated)	/	.	.	/	.	/
O=C(CN(c1cccc(C(F)(F)F)c1)S(=O)(=O)c1ccc(Cl)c([N+](=O)[O-])c1)NCc1ccc(F)cc1	2.9µM	16µM	16µM	?	-99	?
c1ccc(COc2ccc(CNn3cnnc3)cc2)cc1	.	.	.	.	.	?
O=C(Nc1nc(-c2cccs2)c(-c2ccccc2)s1)c1ccco1	?	?	.	.	-53.6	.
COc1cccc(NC(=O)COC(=O)c2cc(=O)c3ccccc3o2)c1	?	?	?	.	.	.
CN(C)S(=O)(=O)c1ccc(N2CCCC2)c(C(=O)N2CCC(C(N)=O)CC2)c1	.	.	.	.	.	.
CC(=C/c1ccccc1)/C=N/n1c(-c2ccncc2)n[nH]c1=S	.	16µM	?	.	.	.
O=C(c1cc(COc2ccc3ncccc3c2)on1)N1CCC(O)CC1	.	8.2µM	16µM	.	.	.
CC(C)(O)C1CC[C@@]2(C)C3CCC4[C@@]5(C)CCCC(C)(C)C5C(O)C[C@]4(C)[C@]3(C)CC[C@@H]12 (some centres not stated)	/	.	.	/	/	/
CN(C)CCCN(C(=O)c1ccc(C(=O)c2ccccc2)cc1)c1nc2cc3c(cc2s1)OCCO3	.	.	.	.	-64	.
CCOc1ccc(C(=O)NC(=S)Nc2ccccc2N2CCC(C)CC2)cc1[N+](=O)[O-]	.	16.4µM	?	.	.	?
Cc1ccccc1C(=O)Nc1nnc(-c2ccncc2)o1	.	?	.	.	.	?
COc1cccc(-c2ccc(C#N)c(SCC(=O)NCc3ccco3)n2)c1	.	.	.	.	.	.
COc1ccc2[nH]c(CN3CCC(n4nccc4NC(=O)C4CC4)CC3)c(C)c2c1	?	.	.	.	.	.
CC(C)(C)OC(=O)C[C@@H]1C/C=C\C[C@@H](CC(=O)N(CCO)Cc2ccccc2)C(=O)N[C@H](Cc2c[nH]c3ccccc23)COC1=O	?	?	.	.	.	.

Screening results from PubChem BioAssay.
